This note sets out measurements from PubChem BioAssay (EPA / NIEHS).

The term AC50 denotes the concentration giving half of the maximal activity seen.

Calls of active or inactive are those of the source. How the source made its calls: active means hit-call score of the fitted dose curve at least 0.9, where 1 is the maximum; inactive means score below 0.9.

Chain of Signal transducer and activator of transcription 3 (Homo sapiens) (P40763 whole entry, looked up): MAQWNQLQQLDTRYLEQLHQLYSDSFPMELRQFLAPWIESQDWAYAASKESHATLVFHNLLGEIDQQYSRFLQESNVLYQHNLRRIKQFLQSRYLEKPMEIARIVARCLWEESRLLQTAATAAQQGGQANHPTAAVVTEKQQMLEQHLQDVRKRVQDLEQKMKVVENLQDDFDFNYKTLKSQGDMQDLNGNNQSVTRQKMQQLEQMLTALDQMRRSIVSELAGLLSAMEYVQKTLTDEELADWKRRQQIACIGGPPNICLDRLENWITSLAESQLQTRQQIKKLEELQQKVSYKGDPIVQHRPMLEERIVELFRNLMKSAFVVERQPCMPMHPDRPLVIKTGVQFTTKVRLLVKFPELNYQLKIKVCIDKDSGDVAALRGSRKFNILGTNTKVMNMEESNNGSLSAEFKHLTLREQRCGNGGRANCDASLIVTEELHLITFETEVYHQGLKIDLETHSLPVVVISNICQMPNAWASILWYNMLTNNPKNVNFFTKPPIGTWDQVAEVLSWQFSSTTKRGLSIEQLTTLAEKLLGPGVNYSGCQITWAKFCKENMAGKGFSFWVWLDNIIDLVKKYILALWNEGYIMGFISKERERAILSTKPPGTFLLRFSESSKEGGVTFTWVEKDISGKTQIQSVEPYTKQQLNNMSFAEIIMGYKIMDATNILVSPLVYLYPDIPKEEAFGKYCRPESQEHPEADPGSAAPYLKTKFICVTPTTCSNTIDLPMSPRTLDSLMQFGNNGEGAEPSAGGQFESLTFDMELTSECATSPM

Test system in the first assay: not listed separately
The assay can be described thus: ATG_SREBP_CIS: Attagene CIS-FACTORIAL HepG2 Assay for human Sterol Regulatory Element Binding (SREBP) (AID 2282962). The note with it: HepG2 Attagene cis-factorial SREBP reporter, mRNA; actives raise or lower the signal. Put shortly:
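Endogenous SREBP activity read as cis-element-driven reporter transcript in transiently transfected HepG2, 24 h post-dosing; quantified via RT-PCR plus capillary electrophoresis of fluorescent fragments. Gain or loss of signal fitted relative to DMSO baseline.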
Consider `COCCc1ccc(OCC(O)CNC(C)C)cc1` (configuration not stated), for which the compound was classed as inactive. For `NCCNc1cccc2ccccc12`, the AC50 is 35.6 µM (active).

Take `C=C(C#N)C(=O)OCC`: the result was inactive. In the case of `CC(C)=CCCC(C)CC(=O)O` (configuration not stated), the compound was called inactive. The same measure, in the same setting: for `Cc1c(OCC(F)(F)F)ccnc1CS(=O)c1nc2ccccc2[nH]1` (configuration not stated) the value was “inactive”; for `CC1=CC[C@@]23C[C@@H]1C(C)(C)[C@@H]2CC[C@H]3C`, “inactive”; for `C=C(C)CNCC`, “inactive”. Turning to `CC(C)(N=C=O)c1cccc(C(C)(C)N=C=O)c1`, the outcome was inactive. On to `CN1C(=O)c2ccccc2C1=O`, for which the outcome was inactive. Same read-out and setting: as for `CCCCCCCCCCCC(=O)OC[C@@H](O)[C@H]1OC[C@H](O)[C@H]1O`, the entry is “inactive”; as for `CCCCCC(C)=O`, “inactive”; as for `C[C@H](CCC(=O)NCC(=O)O)[C@H]1CC[C@H]2[C@@H]3[C@H](O)C[C@@H]4C[C@H](O)CC[C@]4(C)[C@H]3C[C@H](O)[C@]12C`, “inactive”. Turning to `CC(C=O)Cc1ccc(C(C)(C)C)cc1` (configuration not stated), the compound was classed as inactive. Turning to `CN1CCOCC1`, the result was inactive.

With `c1ccc(CN(Cc2ccccc2)Cc2ccccc2)cc1`, the call was inactive. Turning to `CC/C=C\CC/C=C/CO`, the result was inactive. Turning to `CCCC(=O)c1ccccc1`, the compound was called inactive. For `CCCCCCC(=O)c1ccccc1`, the call was inactive. As for `O=C1OC(=O)c2c(Cl)c(Cl)c(Cl)c(Cl)c21`, the compound was classed as inactive. Same read-out and setting: as for `CCCCSCCCC`, the entry is “inactive”; as for `C=C(CC(=O)O)C(=O)O`, “inactive”; as for `C=CCOC(=O)CCCCCC`, “inactive”.

Consider `OC[C@H]1O[C@@H]2O[C@H]3[C@H](O)[C@@H](O)[C@@H](O[C@H]4[C@H](O)[C@@H](O)[C@@H](O[C@H]5[C@H](O)[C@@H](O)[C@@H](O[C@H]6[C@H](O)[C@@H](O)[C@@H](O[C@H]7[C@H](O)[C@@H](O)[C@@H](O[C@H]8[C@H](O)[C@@H](O)[C@@H](O[C@H]9[C@H](O)[C@@H](O)[C@@H](O[C@H]1[C@H](O)[C@H]2O)O[C@@H]9CO)O[C@@H]8CO)O[C@@H]7CO)O[C@@H]6CO)O[C@@H]5CO)O[C@@H]4CO)O[C@@H]3CO`, for which the compound was called inactive. For `CCO/C=C1\N=C(c2ccccc2)OC1=O`, the result was inactive. Regarding `COc1ccc(CCO)cc1`, the compound was called inactive. `C#CC(C)N(C)C(=O)Nc1ccc(Cl)cc1` (configuration not stated): the outcome was inactive.

As to `FC(F)(F)COCC(F)(F)F`, the outcome was inactive. `C=C(C)C(=O)OCCOCCOCCOC(=O)C(=C)C`: the compound was classed as inactive. On the same count and under the same terms, for `[Cl][Au]([Cl])[Cl]` the value was “inactive”.

A further assay has as its target Signal transducer and activator of transcription 3 (Homo sapiens) (UniProt P40763). The assay can be described thus: ATG_STAT3_CIS: Attagene CIS-FACTORIAL HepG2 Assay for human Signal Transducer and Activator of Transcription 3 (STAT3) (AID 2282963). The note with it: HepG2, Attagene cis-factorial STAT3 reporter transcription; actives raise or lower the signal. Put shortly: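 Readout is reporter transcript quantified by RT-PCR and capillary electrophoresis, with 6-FAM primer extension and HpaI digestion. Total RNA is taken 24 h after dosing transiently transfected HepG2 carrying cis-regulated reporter units. Bidirectional fit against DMSO.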
Regarding `CCCC(O)C(O)CO` (configuration not stated), the result was inactive. `COCCc1ccc(OCC(O)CNC(C)C)cc1` (configuration not stated): the compound was classed as inactive. `NCCNc1cccc2ccccc12`: the call was inactive.

On to `C=C(C#N)C(=O)OCC`, for which the outcome was inactive. With `CC(C)=CCCC(C)CC(=O)O` (configuration not stated), the compound was classed as inactive.

In the case of `Cc1c(OCC(F)(F)F)ccnc1CS(=O)c1nc2ccccc2[nH]1` (configuration not stated), the compound was classed as inactive. In the case of `Nc1ccc(NCCO)c([N+](=O)[O-])c1`, the result was inactive. Still for that read-out and setting: as for `CCOC(=O)c1ccc(N)cc1`, the entry is “inactive”; as for `Oc1ccc2cc(SSc3ccc4cc(O)ccc4c3)ccc2c1`, “inactive”; as for `CC1=CC[C@@]23C[C@@H]1C(C)(C)[C@@H]2CC[C@H]3C`, “inactive”. With `C=C(C)CNCC`, the call was inactive. `CC(=O)NCCO`: the outcome was inactive.

Consider `CC(C)(N=C=O)c1cccc(C(C)(C)N=C=O)c1`, for which the compound was classed as inactive. `COC(=O)c1ccc(C)cc1C1=NC(C)(C(C)C)C(=O)N1` (configuration not stated) (tested in a mixture with another compound): the outcome was inactive.

Turning to `CN1C(=O)c2ccccc2C1=O`, the call was inactive. On the same count and under the same terms, for `OCCCCC(O)CO` (configuration not stated) the value was “inactive”; for `CCCCCCCCCCCC(=O)OC[C@@H](O)[C@H]1OC[C@H](O)[C@H]1O`, “inactive”; for `CN(c1nccc(=O)[nH]1)C1CCN(c2nc3ccccc3n2Cc2ccc(F)cc2)CC1`, “inactive”.

For the compound `CCCCCC(C)=O`, the compound was called inactive. With `C[C@H](CCC(=O)NCC(=O)O)[C@H]1CC[C@H]2[C@@H]3[C@H](O)C[C@@H]4C[C@H](O)CC[C@]4(C)[C@H]3C[C@H](O)[C@]12C`, the result was inactive. On to `CC(C=O)Cc1ccc(C(C)(C)C)cc1` (configuration not stated), for which the compound was classed as inactive.

`CN1CCOCC1`: the result was inactive. With `c1ccc(CN(Cc2ccccc2)Cc2ccccc2)cc1`, the call was inactive. Take `CC/C=C\CC/C=C/CO`: the result was inactive. `CCCC(=O)c1ccccc1`: the result was inactive. Regarding `CCCCCCC(=O)c1ccccc1`, the compound was classed as inactive. On to `O=C1OC(=O)c2c(Cl)c(Cl)c(Cl)c(Cl)c21`, for which the result was inactive. As to `CCCCSCCCC`, the call was inactive.

As to `C=C(CC(=O)O)C(=O)O`, the outcome was inactive. Take `C=CCOC(=O)CCCCCC`: the call was inactive. For the compound `OC[C@H]1O[C@@H]2O[C@H]3[C@H](O)[C@@H](O)[C@@H](O[C@H]4[C@H](O)[C@@H](O)[C@@H](O[C@H]5[C@H](O)[C@@H](O)[C@@H](O[C@H]6[C@H](O)[C@@H](O)[C@@H](O[C@H]7[C@H](O)[C@@H](O)[C@@H](O[C@H]8[C@H](O)[C@@H](O)[C@@H](O[C@H]9[C@H](O)[C@@H](O)[C@@H](O[C@H]1[C@H](O)[C@H]2O)O[C@@H]9CO)O[C@@H]8CO)O[C@@H]7CO)O[C@@H]6CO)O[C@@H]5CO)O[C@@H]4CO)O[C@@H]3CO`, the compound was called inactive.

With `CCO/C=C1\N=C(c2ccccc2)OC1=O`, the result was inactive. Take `COc1ccc(CCO)cc1`: the AC50 is 179 µM (active). On to `C#CC(C)N(C)C(=O)Nc1ccc(Cl)cc1` (configuration not stated), for which the compound was called inactive.

Regarding `FC(F)(F)COCC(F)(F)F`, the call was inactive.

For the compound `O=C(Nc1ccc2c(O)c(N=Nc3ccc(N=Nc4ccc(S(=O)(=O)O)cc4)cc3)c(S(=O)(=O)O)cc2c1)c1ccccc1`, the result was inactive. Consider `C=C(C)C(=O)OCCOCCOCCOC(=O)C(=C)C`, for which the compound was classed as inactive. The same measure, in the same setting: as for `[Cl][Au]([Cl])[Cl]`, the entry is “inactive”.
